An excerpt weighted towards active compounds, which were near 19% of everything screened.
DT40 TDP1 no CPT – qHTS for Inhibitors of human tyrosyl-DNA phosphodiesterase 1 (TDP1): qHTS in cells in absence of CPT; DT40 Tdp1-/- hTDP1 cells, no CPT, ATP luminescence, 48 h; Potency, µM (titrated, usually from 46.2 µM), for the others: at the highest dose activity change, negative = growth inhibition, most hits filed as inhibitors; 420,000 tested, 15% active; further: potency means the concentration at half of the fitted maximal effect; on the % scale 0 is the no-effect control and ±100 the full control effect; nearly all actives have a fitted effect of over 55% in size
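No-CPT arm: Tdp1-/-;hTDP1 DT40 cells (400/well) plus compounds, incubated ≥48 hr at 37 °C. Readout CellTiter-Glo luminescence.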
HepG2 tox – HepG2 cytotoxicity, counter-screen for TGF-b inhibitors; 410,000 tested, 0.76% active; Potency, µM (series often up to 46.1 µM), for the others: at the top dose activity change, negative = cytotoxicity, most hits filed as cytotoxic; HepG2 CAGA-GFP viability, ATP luminescence, 18 h; further: potency means the concentration at half of the fitted maximal effect
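HepG2 CAGA-GFP cells (1000/well, DMEM with 1% FBS) received compound, then TGF-beta at 500 pg/mL final, and were incubated 18 hours at 37 degrees C. Viability was read by CellTiter-Glo luminescence. Media-only wells were set as complete cell-killing and DMSO as no toxicity.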
IL1B secr inh – inhibitors of inflammasome signaling (IL-1 beta secretion); THP-1 LPS/ATP IL-1B secretion, AlphaLISA, 16 h; hits give low values; activity change, % at 57.5 µM; 360,000 tested, 4.7% active; AID 743279; in the data active means activity change below about -50%; inconclusive means mostly about -30% to -49%; further: on the % scale 0 is the no-effect control and ±100 the full control effect
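THP-1 cells pretreated 1 hr with compounds (up to 57.5 uM final), then stimulated with LPS (250 ng/mL final) plus ATP (1.25 mM final); secreted IL-1B measured by AlphaLISA after 16 hr, decreased signal indicating inhibition.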
S-ASM inh – human S-ASM enzyme inhibition; AID 504937; Potency, µM (series often up to 57.5 µM), for inactives: at the highest dose activity change, negative = inhibition, actives largely listed as inhibitors; 340,000 tested, 0.006% active; placental ASM, HMU-PC fluorogenic substrate, 60 min; P17405; further: potency means the concentration at half of the fitted maximal effect
Target sequence (P17405 47-631 limits assumed): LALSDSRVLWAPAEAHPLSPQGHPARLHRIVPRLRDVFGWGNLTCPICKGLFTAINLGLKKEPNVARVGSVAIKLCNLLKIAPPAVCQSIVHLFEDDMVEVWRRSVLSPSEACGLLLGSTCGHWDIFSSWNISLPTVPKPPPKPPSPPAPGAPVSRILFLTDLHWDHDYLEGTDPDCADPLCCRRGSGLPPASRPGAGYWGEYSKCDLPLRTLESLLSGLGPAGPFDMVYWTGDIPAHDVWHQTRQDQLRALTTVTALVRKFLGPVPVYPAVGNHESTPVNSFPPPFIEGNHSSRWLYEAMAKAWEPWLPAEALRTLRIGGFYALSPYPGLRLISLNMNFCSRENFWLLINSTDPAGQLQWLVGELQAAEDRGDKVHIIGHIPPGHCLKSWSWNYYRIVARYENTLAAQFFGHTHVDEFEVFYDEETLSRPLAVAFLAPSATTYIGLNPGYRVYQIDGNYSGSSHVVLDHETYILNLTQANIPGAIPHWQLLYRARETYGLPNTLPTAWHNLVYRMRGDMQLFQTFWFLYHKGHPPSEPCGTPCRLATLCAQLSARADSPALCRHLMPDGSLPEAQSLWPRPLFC
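Fluorescence read-out (Ex 386 nm, Em 447 nm) after stopping the reaction at pH 10. Enzyme: ASM from human placenta; substrate HMU-PC0, 9 uM final; 60 min, 37 °C. Compound preincubation 10 min, ambient temperature.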
DT40 TDP1 CPT – growth inhibition of DT40 Tdp1-/-;hTDP1 cells with camptothecin (screen for TDP1 inhibitors); chicken DT40 Tdp1-/-;hTDP1 cells + 20 nM CPT, ATP luminescence, 48 h; Potency, µM (highest dose often 46.2 µM), without a hit: at the highest dose activity change, negative = growth inhibition, actives largely listed as inhibitors; 420,000 tested, 12% active; further: potency means the concentration at half of the fitted maximal effect; on the % scale 0 is the no-effect control and ±100 the full control effect; nearly all actives have a fitted effect of over 55% in size
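Cell growth measured by CellTiter-Glo luminescence after a minimum 48 h, 37 C compound exposure with 20 nM CPT in Tdp1-knockout DT40 cells stably expressing hTDP1, seeded 400/well; qHTS titration format.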
TGFb SMAD3 inh – inhibitors of TGF-b signaling. HepG2 CAGA-GFP TGF-b/SMAD3 reporter, GFP fluorescence, 18 h; TGF-beta stimulated, 500 pg/mL final. Potency, µM (doses to about 46.1 µM), for the others: at the top dose activity, negative = inhibition, actives largely listed as inhibitors. 410,000 tested, 1.2% active. AID 588855; further: potency means the concentration at half of the fitted maximal effect; on the % scale 0 is the no-effect control and ±100 the full control effect; nearly all actives have a fitted effect of over 65% in size
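HEPG2 CAGA-GFP, 1000 cells/well; 2 h settle, 37 C; cpd via pin tool; TGF-b 500 pg/mL final; 18 h, 37 C; GFP imaging ex488/em500-530; %Activity normalised to -TGF-b and +DMSO controls; CRC fit, curve class.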
An asterisk follows results filed as active; ? = inconclusive; . = no result given; [ ] = dose if it differs, or a comment. Unless noted, the call rests on the fitted dose curve; in most records, active means well fitted curve in the direction sought with a large enough effect; inconclusive means small, poorly fitted or top-dose-only effect, or another doubt; inactive means no such curve, though single readings can be large; an effect the other way counts as inactive or inconclusive.

SMILES | DT40 TDP1 no CPT | HepG2 tox | IL1B secr inh | S-ASM inh | DT40 TDP1 CPT | TGFb SMAD3 inh
COc1ccc(NC(=O)C2Cc3c(-c4ccc5c(c4)OCO5)ccnc3O2)cc1 (stereo unspecified) | 8.2µM* | -28% | 11 | . | 5.2µM* | -13%
O=C(CCN1C(=O)/C(=C/c2ccccc2)SC1=S)Nc1ccccn1 | -13% | 3% | 11 | 1% | -14% | -1%
CC1=C(C)C(C)=C(C#N)C(=C(C#N)C#N)N1 | -4% | 10% | . | 278% | 8% | -16%
COC(=O)C1=CN(C)C=C(C(=O)OC)C1c1ccc(O)c(OC)c1 | -9% | 7% | 0 | 111% | 3% | 13%
Cc1ccc(S(=O)(=O)N/N=C/c2ccc(C#N)cc2)cc1 | ? | -3% | -5 | 14% | -11% | 12%
CC(C)c1nnc(NC(=O)C2CCCN2C(=O)Nc2ccc(F)cc2)s1 (stereo unspecified) | -7% | 3% | 21 | 0% | 12% | 2%
N=c1n(Cc2ccccc2)c2ccccc2n1CC(O)COc1ccccc1 (stereo unspecified) | 6.5µM* | -94% | -88* | -1% | 7.3µM* | ?
COc1ccc(NC(=O)C(C)Sc2nnc3c4c(nc(-c5ccc(OC)cc5)n23)CC(C)(C)OC4)cc1 (stereo unspecified) | 15µM* | -12% | -1 | -6% | 21µM* | 18%
NNC(=O)c1n[nH]c2c1CC(C1CCCCC1)CC2 (stereo unspecified) | 5.8µM* | -9% | -11 | 4% | 5.2µM* | -6%
CCCCN(CCCC)CCNC(=O)CSCc1ccc(C)cc1 | 21µM* | -11% | -9 | 6% | 26µM* | -4%
N#CC(c1ccccc1O)N1N=C(c2ccccc2)CC1c1ccccc1 (stereo unspecified) | 10µM* | -15% | 10 | -17% | 18µM* | -28%
Cn1c(-c2ccc3c(c2)OCO3)cc(=O)c2ccccc21 | -11% | -19% | -6 | -1% | -23% | 15%
CCc1ccc(C2CC(=O)c3c([nH]c(C(=O)OC4CCC(C)CC4)c3C)C2)cc1 (stereo unspecified) | ? | 5% | . | . | 4% | 14%
COc1ccc(-n2c(/C=C/c3cccc4ccccc34)nc3ccccc3c2=O)cc1OC | 15µM* | -44% | . | . | ? | ?
CCCCCCCn1c(=N)n(CC(O)c2ccco2)c2ccccc21 (stereo unspecified) | 4.6µM* | 22µM* | 0 | 9% | 3.7µM* | ?
COc1cc(NC(=O)c2c(F)c(F)c(F)c(F)c2F)c(OC)cc1Cl | ? | -64% | -101* | -7% | -28% | -38%
CCNc1ncc2nc(-c3ccc(F)cc3)c(=O)n(-c3ccc(OC)cc3)c2n1 | 0.58µM* | . | . | . | 0.73µM* | .
Cc1cc(OC(C)C(=O)NCc2cccnc2)c2c(C)cc(=O)oc2c1 (stereo unspecified) | -15% | -2% | 4 | 8% | ? | 4%
CCN(CC)CCSc1c(C(C)C)cnc2c1c(=O)n(C)c(=O)n2C | -2% | 0% | . | . | 4% | 0%
COC(=O)c1ccc(-n2ccnc2)cc1 | 0% | -1% | -11 | -1% | 16% | -17%
Cc1cccc(NC(=O)CSc2nc(C)c(CC(=O)c3ccc(Br)cc3)c(C)c2C#N)c1C | 15µM* | 6% | 58 | -2% | 13µM* | ?
CCN(CC)CCn1c(SCC(=O)Nc2cccc(OC)c2)nc2c(sc3ccccc32)c1=O | 4.6µM* | -20% | -79* | 23% | 18µM* | 34%
COc1ccc(CNC(=O)[C@H](C)NC(=O)C2CCN(S(=O)(=O)c3ccc(F)cc3)CC2)cc1 | 10% | 7% | 30 | 0% | -2% | 8%
CCc1ccc(S(=O)(=O)c2nnn3c2nc(N2CCC(C(N)=O)CC2)c2cc(Cl)ccc23)cc1 | 23µM* | -36% | . | . | ? | 2%
Cc1cccc(C)c1NC(=O)CN1CCN(CCCC(c2ccc(F)cc2)c2ccc(F)cc2)CC1 | 5.8µM* | 11µM* | -60* | 0% | 7.3µM* | ?
SMILES | DT40 TDP1 no CPT | HepG2 tox | IL1B secr inh | S-ASM inh | DT40 TDP1 CPT | TGFb SMAD3 inh
CN(C)CCN1C(=O)c2cccc3cc([N+](=O)[O-])cc(c23)C1=O | 0.26µM* | -14% | -102* | -3% | 0.21µM* | 6.3µM*
Cc1csc2nc(COc3ccccc3NC(=O)c3ccc(C(C)(C)C)cc3)cc(=O)n12 | ? | 2% | . | . | ? | 0%
COC(=O)COc1ccc(/C=N/NC(=O)CN(c2ccccc2OC)S(=O)(=O)c2ccccc2)cc1 | ? | -10% | -96* | 0%[11.5 µM] | ? | -7%
O=C1NC[C@H](Cc2ccc(O)cc2)N(C[C@@H]2CCCN2C[C@H](Cc2ccccc2)N2C[C@H](Cc3ccc(O)cc3)N(CC3CCCCC3)C(=O)C2=O)C1=O | ? | . | -1 | . | ? | .
CCOc1ccc2nc(NC(=O)C3=NN(c4ccccc4)C(=O)CC3)sc2c1 | 26µM* | -3% | 20 | -5% | ? | -24%
COc1ccc(-c2nc(NC(=O)c3cc(C(C)(C)C)nn3C)sc2C)cc1 | 21µM* | -3% | -24 | -2% | ? | ?
O=C(/C=C/c1cccs1)c1cc(F)ccc1OC(=O)N1CCOCC1 | ? | -29% | -54* | 1% | 23µM* | 10%
COc1ccc(NC(=O)COc2nsnc2N2CCCCC2)cc1 | 18µM* | -2% | -10 | -2% | 12µM* | 3%
Cc1cccc(C)c1NC(=O)CSc1nnc(C)n1CC1CCCO1 (stereo unspecified) | ? | 0% | -21 | -2% | ? | 5%
CCN(CC)CCNC(=O)Cc1nn(CC)c(=O)c2ccccc12 | 3% | 0% | 19 | 2% | 1% | -3%
O=C(Cc1ccccc1F)Nc1nc(-c2ccc(F)cc2)cs1 | 5.8µM* | -4% | -94* | -9% | 8.2µM* | -20%
COc1ccc(S(=O)(=O)c2c(SC)nn(CC(=O)Nc3ccc(C)c(Cl)c3)c2N)cc1 | 26µM* | 5% | . | . | 26µM* | 7.1µM*
C/C(=N\NC(N)=S)C1C2C3CC4C5CC(C42)C1C53 (stereo unspecified) | 10µM* | -24% | -19 | 4% | ? | ?
COc1ccccc1-c1nnc(N)s1 | -2% | 19% | -10 | -1% | 4% | 5%
NNc1ccc([N+](=O)[O-])c2[nH][nH]c(=O)c12 | 1% | 5% | -30 | . | -6% | -27%
O=C(c1ccc2c(=O)n(-c3ccccc3)c(=S)[nH]c2c1)N1CCCCC1 | 6.5µM* | -1% | 11 | 4% | 6.5µM* | ?
